Activity change data for 87 molecules are collected here from PubChem BioAssay AID1224865 (Sanford-Burnham Center for Chemical Genomics, 2016).

Molecules are shown by their SMILES. Among all 360,000 compounds or so, about 1,100 (0.31%) were called active. Cut-off read from the data, not from the text of the source: active = activity change above about 30% (passing the limit was not always enough); inactive = the rest. The full list was thinned out, with actives kept by preference.

Hepatocyte nuclear factor 4-alpha (Homo sapiens), sequence (P41235 whole entry, looked up): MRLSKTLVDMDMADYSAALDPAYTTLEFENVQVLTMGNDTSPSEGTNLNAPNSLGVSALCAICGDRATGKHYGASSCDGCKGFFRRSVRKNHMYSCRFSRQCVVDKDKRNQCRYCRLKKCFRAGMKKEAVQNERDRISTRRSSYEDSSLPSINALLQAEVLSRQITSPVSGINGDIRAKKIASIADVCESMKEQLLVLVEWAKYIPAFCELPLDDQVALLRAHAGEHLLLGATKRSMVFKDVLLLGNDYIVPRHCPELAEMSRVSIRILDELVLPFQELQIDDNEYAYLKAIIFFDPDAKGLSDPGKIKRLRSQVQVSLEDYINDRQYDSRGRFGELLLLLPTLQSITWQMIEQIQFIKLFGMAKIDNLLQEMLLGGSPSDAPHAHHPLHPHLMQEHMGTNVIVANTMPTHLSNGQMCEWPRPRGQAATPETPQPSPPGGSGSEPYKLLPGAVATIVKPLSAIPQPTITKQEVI

The experiment concerns the target Hepatocyte nuclear factor 4-alpha (Homo sapiens) (UniProt P41235). Briefly: HNF4-alpha DNA association modulation – biochemical, fluorescence polarization, FITC-DNA, primary screen (AID 1224865). The following applies: HNF4a-FITC DNA binding, 1 h, at 10 µM, hits give high values. Background: Fluorescence polarisation rises when a labelled molecule tumbles more slowly, as on binding a larger partner.
As for `Nc1c(N(CCCO)C(=O)C2CCCC2)c(=O)[nH]c(=O)n1Cc1ccccc1`, the activity change was -0.45% (inactive). Under `COc1cc(C)c(CN2CCN(C(=O)CCC(=O)c3ccc(C)s3)CC2)cc1OC` stands -0.43% (inactive); under `COc1cc(/C=C2/SC(=S)N(Cc3ccccc3)C2=O)cc(OC)c1O`, 48.1% (active). Under `COc1ccc(C2COC(=O)C2=N)c(NC(=O)c2ccccc2)c1` (configuration not stated) stands -5.12% (inactive). Next, `CCOC(=O)c1cccc(NC(=O)c2ccc(F)cc2F)c1`: 7% (inactive); `CCOC(=O)/C(C#N)=C\c1c(C)cc(C)c(COC(C)=O)c1C`: 2.55% (inactive); `Cc1c(N=Nc2ccc(N(C)C)cc2)c(=O)n(-c2ccccc2)n1C`: 35.5% (active). With `COc1cc(NS(=O)(=O)c2ccc(NC(=O)c3ccc(S(=O)(=O)N4CCCCC4)cc3)cc2)ncn1`, the activity change was -0.94% (inactive). Next, `O=C1/C(=C/c2coc3ccc(O)cc3c2=O)SC(=S)N1c1ccccc1`: 55.6% (active); `CN1OC[C@@H]2CN(C(=O)c3cccnc3)[C@H](c3ccc(N4CCCCC4)cc3)C[C@@H]21`: 10.4% (inactive).

`COCCNC(=O)c1cc2c(Br)ccc(Br)c2nc1N`: the activity change was -2.58% (inactive). Regarding `CCc1nnc(NC(=O)CSc2nc(SC)ns2)s1`, the activity change is 0.21% (inactive). With `CC(=O)NC(CC(=O)Nc1nc(-c2ccccc2)c(C(C)=O)s1)c1ccccc1` (configuration not stated), the activity change was 0.99% (inactive). Next, `Oc1ccc(N=Cc2c(O)ccc3ccccc23)cc1`: 72% (active). Under `O=C(COC(=O)c1cc(S(=O)(=O)N2CCOCC2)ccc1F)NC1CC1` stands -0.17% (inactive).

Consider `COc1ccccc1C(=O)N1CCN=C1SCc1cccnc1`, for which the activity change is 2.47% (inactive). Regarding `CCOc1ccc(-c2nc(C)sc2CC(=O)O)cc1`, the activity change was 1.37% (inactive). Under `COc1cccc(/C=N/NC(=O)c2[nH]nc3c2CCc2ccccc2-3)c1O` stands 49.2% (active).

For the molecule `Cc1ccc(S(=O)(=O)N2CC(O)C[C@H]2C(=O)OCC(=O)Nc2ccc(N3CCOCC3)cc2)cc1C` (some centres not stated), the activity change is -2.65% (inactive). Under `O=C(CCN1C(=O)c2ccccc2C1=O)NNC(=O)c1ccc(Cl)cc1Cl` stands -1.42% (inactive); under `CC(C)Oc1ccc(C(=O)NCC(=O)Nc2ccc3c(c2)CCC3)cc1`, -0.66% (inactive); under `O=C1Nc2cc(C(=O)N3CCN(c4ccc(F)cc4)CC3)ccc2NC1CSCc1cccc(F)c1` (configuration not stated), 102% (active). Next, `CC1C(=O)Nc2ccccc2N1C(=O)c1ccc(F)cc1F` (configuration not stated): 2.72% (inactive). Next, `CN(C)C(=O)CCC(=O)N1CCCCC1C(=O)Nc1ccc(Oc2ccccc2F)cc1` (configuration not stated): 1.87% (inactive); `Cc1nc2ccccc2n1CC(O)c1ccccc1` (configuration not stated): -4.17% (inactive); `C=CCn1c(SCC(=O)NC23CC4CC(CC(C4)C2)C3)nc(O)cc1=O`: 2.14% (inactive).

On to `CCCNC(=O)c1cc(C2CCCCN2S(=O)(=O)c2cn(C)cn2)on1` (configuration not stated), for which the activity change is -2.31% (inactive). With `O=c1cc(CN2CCCCCCC2)c2c(ccc3ccccc32)o1`, the activity change is -1.79% (inactive). Next, `CC1=C(C(=O)Nc2cccc(C(=O)NCC(C)c3ccccc3)c2)SCCO1` (configuration not stated): -3.05% (inactive); `COc1cc(/C=C(\C#N)c2nc3ccccc3[nH]2)ccc1O`: 50.5% (active). Next, `CN(CC(=O)Nc1cccc(F)c1)C(=O)CC1CCCC1`: -0.01% (inactive). Under `CC(C)c1ccc(-c2nn[nH]n2)cc1` stands -1.88% (inactive); under `C[C@@H]1CN([C@H](C)CO)C(=O)c2cc(Br)cnc2O[C@@H]1CN(C)Cc1cncnc1`, 3.08% (inactive).

Consider `Cc1ccc(C)c(C(=O)COC(=O)Cn2[nH]c(=O)c3ccccc3c2=O)c1`, for which the activity change was -0.2% (inactive). On to `Cc1ccc(CSCC(=O)N(C)CC(=O)Nc2cccc(F)c2)cc1`, for which the activity change is -2.3% (inactive). `CCN(CC)C(=O)CSC(Nc1cccc(F)c1)=C(C#N)C#N`: the activity change is 44.9% (active).

In the case of `CCc1nnc(NC(=O)c2ccco2)s1`, the activity change is 0.04% (inactive). Regarding `Cc1nc2ccccc2nc(=O)c1NNc1ccc([N+](=O)[O-])cc1`, the activity change is 71% (active).

As for `N[C@@H](Cc1ccccc1)C(=O)N1CCOCC1`, the activity change was 2.36% (inactive).

Take `CCOC(=O)C1CCN(C(=O)C2CCN(S(=O)(=O)CC)CC2)CC1`: the activity change is -4.66% (inactive).

On to `Cc1ccc2[nH]c(=O)c(CN(CCCN(C)C)C(=O)Nc3cccc(Cl)c3)cc2c1`, for which the activity change was 4.9% (inactive). Next, `O=C(O)c1ccc(N=NN2CCOCC2)cc1`: 1.22% (inactive); `CCOC(=O)c1cc(NC(=O)c2ccc(Cl)cc2)c(=O)oc1-c1ccccc1`: -0.75% (inactive). Take `O=C(NC1CCCCC1)C(c1cc2ccccc2o1)n1c(=O)c(-c2ccco2)nc2ccccc21` (configuration not stated): the activity change is 45.8% (active).

As to `CN1C(=O)C(CC(N)=O)N(NC(=O)c2ccc(Cl)cc2)C1=S` (configuration not stated), the activity change was -1.5% (inactive). Under `O=C(NC(=S)Nc1ncccn1)c1ccccc1Br` stands 1.65% (inactive); under `Cc1cccc(COc2ccccc2/C=N/Nc2ccc([N+](=O)[O-])cc2)c1`, 53.2% (active). Under `Cc1cccn2c(=O)c(C=O)c(Nc3ccc(S(N)(=O)=O)cc3)nc12` stands -2.3% (inactive); under `CCOc1ccc(Oc2nc(C)cc(OC)n2)nn1`, 0.35% (inactive). In the case of `O=C1COc2ccc(S(=O)(=O)NCCc3ccc(Cl)cc3)cc2N1`, the activity change is 1.98% (inactive).

Take `O=C(O)C1CCC(CNS(=O)(=O)c2ccc(Br)cc2)CC1` (configuration not stated): the activity change is 1.62% (inactive).

Take `CC(=O)c1cc(NC(=O)c2ccccc2)c(=O)oc1/C=C/N(C)C`: the activity change was 102% (active). Next, `Cc1nn(Cc2ccc(C(=O)N3N=C(C(F)F)CC3(O)C(F)F)cc2)c(C)c1[N+](=O)[O-]` (configuration not stated): 1.52% (inactive). On to `COc1ccc(CCNC2=CC(=O)CC(C)(C)C2)cc1`, for which the activity change is 2.16% (inactive). Next, `CC(C)c1ccc2oc(=O)cc(CN3CCN(Cc4ccccc4)CC3)c2c1`: 2.71% (inactive); `CCn1nnc(NC(=O)c2c(OC)cccc2OC)n1`: 0.86% (inactive); `COc1cccc(NS(=O)(=O)c2ccc3[nH]cc(C(=O)NCCCOC(C)C)c(=O)c3c2)c1`: 0.82% (inactive). Regarding `CCCCSCCCNC(=O)C1CCC(CNS(=O)(=O)c2ccc(NC(C)=O)cc2)CC1` (configuration not stated), the activity change was 2.47% (inactive). As to `O=C(CCN1C(=O)/C(=C/c2cccs2)SC1=S)NNC(=O)c1cccc(O)c1`, the activity change was 42.1% (active). Under `Cc1ccc(-c2cnc(C(O)c3cc(Cl)cc(Cl)c3)[nH]2)cc1` (configuration not stated) stands 2.03% (inactive); under `O=C(Nc1cc(Cl)ccc1N1CCOCC1)c1ccc(N2CCCC2=O)cc1`, -2.01% (inactive). Next, `Cc1ccc(N2C(=O)C(CC(=O)Nc3cccc(F)c3)N(CCc3ccncc3)C2=O)cc1` (configuration not stated): 0.66% (inactive). As for `O=C(COC(=O)/C=C/c1cccc(Cl)c1)NCCc1ccccc1`, the activity change is 1.96% (inactive).

For `C#CCOCCOCCOCCNc1nc(N2CCN(C(=O)C(Cc3ccc(O)cc3)n3cc(C(N)CC(C)C)nn3)CC2)nc(N2CCN(C(=O)C(Cc3ccc(O)cc3)n3cc(C(N)C(C)CC)nn3)CC2)n1` (configuration not stated), the activity change was 2.78% (inactive). Next, `CCc1ccc2oc(-c3ccc(N)cc3)nc2c1`: 71.8% (active). Consider `CSc1sc(C)cc1C1C(C#N)=C(N)N(c2cccnc2)C2=C1C(=O)CCC2` (configuration not stated), for which the activity change is -3.92% (inactive). Next, `CCC(C)N1C(=O)S/C(=C/c2ccc(Sc3nc4ccccc4[nH]3)o2)C1=O` (configuration not stated): 77.3% (active); `CN(C)c1ccc(-n2cccc2/C=N/n2cnnc2)cc1`: -0.7% (inactive); `Oc1ccc(/C=N/N(Cc2ccccc2)c2ccccc2)cc1`: -0.08% (inactive).

On to `CCN1/C(=C\c2ccc3ccccc3[n+]2CC)Sc2cc(C)ccc21`, for which the activity change was 81.5% (active). Next, `COc1cccc(-c2nc3nc(C)cc(C)n3c2NC2CCCCC2)c1`: 3.94% (inactive).

Take `O=C(Nc1ccc(Br)cc1)c1cc(S(=O)(=O)Nc2ccccn2)ccc1Cl`: the activity change was 0.97% (inactive).

As for `Cc1cc(NC(=O)CSc2nnnn2-c2ccc(F)cc2)no1`, the activity change was 2.72% (inactive).

`N#CCCN1CCN(S(=O)(=O)c2ccc(S(=O)(=O)NC3CCCCC3)cc2)CC1`: the activity change is 0.96% (inactive). Under `COc1ccc(/C(C)=N/N2CCOCC2)c(O)c1` stands 1.11% (inactive); under `COc1ccc(CCNC(=O)CN(C)S(=O)(=O)c2ccc3nc(C)sc3c2)cc1OC`, 3.34% (inactive).

With `CCOC(OCC)c1ccc(/C=C\c2nccc(N)n2)cc1`, the activity change is 2.56% (inactive). Under `C#CCOCCOCCOCCNc1nc(N2CCN(C(=O)[C@H](CO)n3cc([C@@H](N)C(C)C)nn3)CC2)nc(N2CCN(C(=O)[C@H](CCC(=O)O)n3cc([C@@H](N)[C@H](C)CC)nn3)CC2)n1` stands -0.8% (inactive). For `Cc1ccccc1CN1CCN(C(=O)c2cccc(F)c2)CC1`, the activity change was 3.17% (inactive). Under `COc1cccc(/C=C/C(=O)OCC(=O)N2CCCc3ccccc32)c1` stands -0.26% (inactive); under `C/C(=N/Nc1nc(-c2ccccc2)c(CC(=O)O)s1)c1ccccc1`, 48.6% (active).

Consider `COc1cc(/C=C(\C#N)c2nc3c(s2)CC(C)CC3)ccc1O` (configuration not stated), for which the activity change is 74% (active). Under `Cc1cccc(C)c1NC(=O)C(c1ccc(C(F)(F)F)cc1)n1c(=O)c(-c2ccco2)nc2ccccc21` (configuration not stated) stands 26.7% (inactive). Under `O=C(CSc1nnc(Cn2cnc3ccccc32)o1)c1ccccc1` stands 1.06% (inactive); under `CCOc1[nH]n(-c2ccc(Cl)cc2)c(=O)c1C=Nc1ccc(O)cc1`, -5.55% (inactive); under `Cc1cc(=O)oc2cc(OC(C)C(=O)Nc3ccc(N4CCOCC4)cc3)ccc12` (configuration not stated), -19.2% (inactive). Next, `O=C1CSC(c2cccc(F)c2)N1c1ccc(O)cc1` (configuration not stated): 1.06% (inactive).
